These results are taken from PubChem BioAssay (NCI).

This is part of a sample that, as a whole, favours compounds with a hit. Of some 83,000 tested, about 20% had one in any assay.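 Each cell line was grown in a 96-well plate and treated with one concentration of compound for 48 hours. Values below 10 were considered active.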 A number with no mark means an inactive call. The source made the active and inactive calls.

Test systems include NCI-H23 lung; NCI-H226 lung; NCI-H322M lung; HOP-62 NSCLC; NCI-H460 lung; HOP-92 NSCLC; NCI-H522 lung; A549/ATCC NSCLC; 786-0 renal; COLO 205 colon; DU-145 prostate; K-562 leukemia; MALME-3M melanoma; MDA-MB-231 breast; RXF 393 renal; SF-268 CNS; SF-295 CNS; SF-539 CNS; UACC-257 melanoma; M14 melanoma.
Test in all cases: NCI-60 one-dose screen, 48 h (100 = growth as untreated, 0 = no growth, -100 = all killed)
Common to all, as to conditions: 10 µM unless noted

For the compound `COc1ccc(/C=C\c2cc(OC)c(OC)c(OC)c2)c(NS(=O)(=O)c2ccc(C)cc2)c1O`, the growth is 23.2% in the assay on NCI-H23 lung; 33.9% with NCI-H226 lung; 43.6% in the assay with NCI-H322M lung; 80.7% in the assay on HOP-62 NSCLC; 6.42% (active) in the assay on NCI-H460 lung; 44.4% with HOP-92 NSCLC. Also, the growth is -17.3% (active) in the assay on NCI-H522 lung; 26.6% in the assay with A549/ATCC NSCLC; 18.8% in the assay on 786-0 renal; -15.5% (active) in the assay on COLO 205 colon; -14.4% (active) with DU-145 prostate; 17.6% with K-562 leukemia. Also, the growth in the assay with MALME-3M melanoma was 92.2%; in the assay with MDA-MB-231 breast, 14.8%; in the assay on RXF 393 renal, 32.5%; with SF-268 CNS, 19.4%; in the assay on SF-295 CNS, 16.9%; in the assay on SF-539 CNS it was 1.5% (active). Also, the growth in the assay on UACC-257 melanoma was 66.7%; with M14 melanoma, 9.2% (active).
On to `Clc1cccc(NCOOC2(OOCNc3cccc(Cl)c3)CCCCC2)c1`, for which the growth with NCI-H23 lung was 43.6%; in the assay with NCI-H226 lung, 94.7%; in the assay on NCI-H322M lung, 73.7%; in the assay with HOP-62 NSCLC, 49.5%; in the assay on NCI-H460 lung it was 77.2%; with HOP-92 NSCLC it was -46.3% (active). In addition, the growth with NCI-H522 lung was 14.7%; in the assay on A549/ATCC NSCLC it was 3.1% (active); in the assay on 786-0 renal, 10.8%; in the assay on COLO 205 colon, 96.6%; in the assay on DU-145 prostate, 73.3%; in the assay on K-562 leukemia it was -41% (active). Also, the growth was 74.5% in the assay with MALME-3M melanoma; 81.7% in the assay with MDA-MB-231 breast; 108% with RXF 393 renal; 73.1% with SF-268 CNS; 74.8% in the assay on SF-295 CNS; 16.4% in the assay on SF-539 CNS. Moreover, the growth with UACC-257 melanoma is 87.7%; with M14 melanoma it was 60.4%.
Take `COC(=O)[C@@]1(O)C[C@H]2O[C@]1(C)n1c3ccccc3c3c4c(c5c6ccccc6n2c5c31)C(=O)NC4`: the growth with NCI-H23 lung was -43% (active); with NCI-H226 lung, -63.1% (active); with NCI-H322M lung it was -33.6% (active); in the assay with HOP-62 NSCLC it was -59.3% (active); in the assay with NCI-H460 lung, -72.8% (active); with HOP-92 NSCLC, -44.3% (active). For the same compound, the growth is -59.2% (active) with NCI-H522 lung; -39.7% (active) in the assay with A549/ATCC NSCLC; -89.5% (active) with 786-0 renal; -66.6% (active) with COLO 205 colon; -10.9% (active) in the assay on DU-145 prostate; 0.0974% (active) with K-562 leukemia. Also, the growth is -81% (active) in the assay with MALME-3M melanoma; -49.1% (active) in the assay with MDA-MB-231 breast; -93.9% (active) in the assay with RXF 393 renal; -28.8% (active) in the assay on SF-268 CNS; -93.4% (active) in the assay with SF-295 CNS; -88% (active) in the assay with SF-539 CNS. The growth was -47.2% (active) in the assay with UACC-257 melanoma and -67.5% (active) in the assay on M14 melanoma.
In the case of `Fc1ccc(C2=CCNCC2)cc1`, the growth was 50.2% in the assay with NCI-H23 lung; 86.6% in the assay on NCI-H226 lung; 111% in the assay with NCI-H322M lung; 112% with HOP-62 NSCLC; 99.5% with NCI-H460 lung; 119% in the assay with HOP-92 NSCLC. Besides, the growth with NCI-H522 lung was 63.1%; in the assay with A549/ATCC NSCLC, 113%; with 786-0 renal, 78.8%; with COLO 205 colon, 103%; with DU-145 prostate, 111%; in the assay with K-562 leukemia it was 108%. Also, the growth is 95.5% in the assay with MALME-3M melanoma; 80.7% in the assay on MDA-MB-231 breast; 97.7% with RXF 393 renal; 96.8% in the assay on SF-268 CNS; 77.8% in the assay with SF-295 CNS; 93.4% in the assay on SF-539 CNS. Besides, the figures for the growth with UACC-257 melanoma and in the assay with M14 melanoma were -21.6% (active) and 98.9%, respectively.
With `Cc1c(C)c([N+](=O)[O-])c(C)c(C)c1[N+](=O)[O-]`, the growth was 112% in the assay with NCI-H23 lung; 100% with NCI-H226 lung; 121% in the assay with NCI-H322M lung; 109% with HOP-62 NSCLC; 113% with NCI-H460 lung; 135% in the assay with HOP-92 NSCLC. Also, the growth in the assay with NCI-H522 lung was 80.3%; in the assay with A549/ATCC NSCLC, 91.5%; with 786-0 renal, 103%; with COLO 205 colon it was 119%; in the assay on DU-145 prostate it was 108%; with K-562 leukemia, 102%. The growth with MALME-3M melanoma is 138%; in the assay with MDA-MB-231 breast, 108%; in the assay on RXF 393 renal, 112%; in the assay on SF-268 CNS it was 100%; in the assay on SF-295 CNS it was 101%; in the assay with SF-539 CNS, 108%. Moreover, the growth in the assay with UACC-257 melanoma was 99.5%; with M14 melanoma it was 115%.
Consider `Cc1c(NS(=O)(=O)c2ccccc2)ccc([N+](=O)[O-])c1Cl`, for which the growth with NCI-H23 lung is 58.6%; with NCI-H226 lung it was 62.7%; in the assay on NCI-H322M lung it was 102%; in the assay on HOP-62 NSCLC it was 95.1%; in the assay with NCI-H460 lung, 67%; in the assay on HOP-92 NSCLC it was -9.14% (active). For the same compound, the growth in the assay on NCI-H522 lung is 55.7%; in the assay with A549/ATCC NSCLC it was 58.6%; in the assay on 786-0 renal, 41.1%; in the assay on COLO 205 colon it was 109%; in the assay on DU-145 prostate, 94%; in the assay with K-562 leukemia, 74.4%. Further, the growth in the assay with MALME-3M melanoma was 35.3%; in the assay on MDA-MB-231 breast it was 84.8%; in the assay with RXF 393 renal, 77%; with SF-268 CNS, 75.9%; in the assay on SF-295 CNS it was 31%; in the assay with SF-539 CNS, 67.4%. Moreover, the results for the growth in the assay on UACC-257 melanoma and in the assay with M14 melanoma were 59.5% and 70.4%, respectively.
With `COc1cc([C@@H]2c3cc4c(cc3[C@H](OC(C)=O)[C@H]3COC(=O)[C@H]23)OCO4)cc(OC)c1OC`, the growth in the assay with NCI-H23 lung was 25%; with NCI-H226 lung it was 76.4%; with NCI-H322M lung, 42.7%; with HOP-62 NSCLC, 37.8%; in the assay on NCI-H460 lung it was 9.09% (active); with HOP-92 NSCLC it was 32.8%. Also, the growth is -4.13% (active) with NCI-H522 lung; 19.5% in the assay on A549/ATCC NSCLC; 20.5% with 786-0 renal; -27.9% (active) in the assay with COLO 205 colon; 1.84% (active) with DU-145 prostate; 9.74% (active) with K-562 leukemia. The growth is 68.9% in the assay with MALME-3M melanoma; 23.7% in the assay on MDA-MB-231 breast; 54.9% in the assay with RXF 393 renal; 37% in the assay on SF-268 CNS; 10.6% in the assay on SF-295 CNS; -11% (active) in the assay on SF-539 CNS. Moreover, the growth with UACC-257 melanoma was 75.9%; with M14 melanoma, 6.87% (active).
As to `CN1CC(CNC(=O)OCc2ccccc2)CC2c3cccc4c3c(cn4C)CC21` (stereo not given), the growth was 71.6% in the assay with NCI-H23 lung; 78% in the assay on NCI-H226 lung; 82.9% in the assay on NCI-H322M lung; 35.2% in the assay with HOP-62 NSCLC; 40.4% in the assay with NCI-H460 lung; 29.5% in the assay on HOP-92 NSCLC. For the same compound, the growth in the assay with NCI-H522 lung is 60.5%; with A549/ATCC NSCLC, 45.5%; in the assay on 786-0 renal, 42.8%; with COLO 205 colon, -72.5% (active); in the assay with DU-145 prostate, 56.8%; in the assay on K-562 leukemia it was 3.66% (active). For the same compound, the growth in the assay on MALME-3M melanoma is -16% (active); with MDA-MB-231 breast it was 27.3%; in the assay with RXF 393 renal it was 8.6% (active); in the assay with SF-268 CNS, 59%; in the assay on SF-295 CNS it was 25.8%; in the assay on SF-539 CNS it was 28.6%. The growth with UACC-257 melanoma was -60.4% (active); in the assay on M14 melanoma, -58% (active).
